# In PubChem BioAssay (EPA / NIEHS):
# Results filed as inconclusive are left out. Active and inactive are the calls of the source. How the source made its calls: active means hit-call score of the fitted dose curve at least 0.9, where 1 is the maximum; inconclusive means response in the unintended direction; inactive means score below 0.9.
# Legend:
# [1] = biological target: guinea pig Sigma Receptor, Non-selective Binding, SIGMAR1 (gene 100135589) (UniProt Q60492); experiment: NVS_OR_gSIGMA_NonSelective: NovaScreen (NVS) Nuclear Receptor Binding Assay for guinea pig Sigma Receptor, Non-selective Binding (AID 2283367)
# Outline: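 Radioligand displacement on guinea pig brain membranes, read by filter-based scintillation counting 1 h after dosing. Loss of signal versus DMSO; initial duplicate single-point screen at 25 uM, actives followed in concentration series.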
# [2] = system: guinea pig Dopamine Transporter (DAT), gene 100714898; experiment: NVS_TR_gDAT: NovaScreen (NVS) Transporter Assay for guinea pig Dopamine Transporter (DAT) (AID 2283369);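 further: active compounds lower bound radioligand signal relative to DMSO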
# Protocol: NVS_TR_gDAT is a biochemical, single-readout assay that uses extracted gene-proteins from Guinea pig striatal membranes in a tissue-based cell-free assay. Measurements were taken 2 hours after chemical dosing in a 48-well plate.NVS_TR_gDAT is one of one assay component(s) measured or calculated from the NVS_TR_gDAT assay. It is designed to make measurements of radioligand binding, a form of binding reporter, as detected with scintillation counting signals by Filter-based radiodetection technology.Data from the assay component NVS_TR_gDAT was analyzed into 1 assay endpoint. This assay endpoint, NVS_TR_gDAT, was analyzed in the positive analysis fitting direction relative to DMSO as the negative control and baseline of activity. Using a type of binding reporter, loss-of-signal activity can be used to understand changes in the binding as they relate to the gene Slc6a3. Furthermore, this assay endpoint can be referred to as a primary readout, because the performed assay has only produced 1 assay endpoint. To generalize the intended target to other relatable targets, this assay endpoint is annotated to the transporter intended target family, where the subfamily is neurotransmitter transporter.
# Binding assays used specific radioligands (tritiated, iodinated) with non-radioactive competitive displacement ligands in agonist or antagonist protocols (as indicated) and various reference compounds and inhibitors to titrate specific binding to receptors and transporters. Most enzyme assays (CYPs, kinases, phosphatases, proteases, HDACs) used recombinant protein and specific substrates (fluorescence mostly, some colorimetric and radioactive) and inhibitors, followed by a biochemical separation of substrate and product. All assays for the biochemical HTS were initially run in duplicate at a single concentration (10 uM for CYP450 assays and 25 uM for all others). Assay-chemical combinations meeting a pre-defined threshold (e.g., 30% inhibition and other criteria defined below) were then run in singleton concentration-response format with maximum concentration of 20 uM for CYPs and 50 uM for all others. Each assay was run with positive and negative controls, and concurrent controls on every plate. The follow-up (secondary) screen tested active chemical-pairs in concentration series, as well as a few additional assays not tested in the primary screen, some selected negative inactives, and several cases re-run in the concentration series for confirmatory purposes.
# [3] = biological target: Nuclear receptor subfamily 1 group I member 2 (Homo sapiens) (UniProt O75469); experiment: NVS_NR_hPXR: NovaScreen (NVS) Nuclear Receptor Binding Assay for human Pregnane X Receptor (PXR) (AID 2283365);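 further: a drop in FRET signal versus DMSO baseline means the compound binds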
# Outline: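 Cell-free TR-FRET binding assay with extracted human PXR protein, read 2 h after dosing. Primary screen run in duplicate at 25 uM, actives followed in concentration series; loss of signal fitted against DMSO baseline.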
# [4] = biological target: Peroxisome proliferator-activated receptor gamma (Homo sapiens) (UniProt P37231); experiment: NVS_NR_hPPARg: NovaScreen (NVS) Nuclear Receptor Binding Assay for human Peroxisome Proliferator-activated Receptor gamma (PPARg) (AID 2283370)
# Outline: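 Cell-free fluorescence polarization binding to human PPARg protein, read 2 h after dosing. Primary screen in duplicate at 25 uM, actives followed in concentration series; loss of signal relative to DMSO scored.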
# [5] = biological target: human Thyroid Receptor Alpha (TRa), THRA (gene 7067) (UniProt P10827); experiment: NVS_NR_hTRa_Antagonist: NovaScreen (NVS) Nuclear Receptor Binding Assay for human Thyroid Receptor Alpha Antagonism (TRa) (AID 2283362)
# Outline: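 Cell-free AlphaLISA chemiluminescent binding read 1 h after dosing, antagonist mode; signal loss versus DMSO baseline. Primary screen in duplicate at 25 uM, then concentration series for actives.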
# [6] = biological target: Glucocorticoid receptor (Homo sapiens) (UniProt P04150); experiment: NVS_NR_hGR: NovaScreen (NVS) Nuclear Receptor Binding Assay for human Glucocorticoid Receptor (GR) (AID 2283363)
# Outline: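 Cell-free radioligand displacement assay on extracted human GR, read 16 h after dosing by filter-based scintillation counting. Screened in duplicate at 25 uM, then concentration series for actives; loss of signal versus DMSO baseline.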
# [7] = biological target: human Serotonin Transporter (SERT), SLC6A4 (gene 6532) (UniProt P31645); experiment: NVS_TR_hSERT: NovaScreen (NVS) Transporter Assay for human Serotonin Transporter (SERT) (AID 2283372)
# Outline: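 Radioligand binding to native SERT in human platelet membranes, read by filter-based scintillation counting 1 h after dosing. Primary screen in duplicate at 25 uM; actives followed up in concentration series; loss of signal versus DMSO baseline.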
# [8] = system: rat Norepinephrine Transporter (NET), gene 83511; experiment: NVS_TR_rNET: NovaScreen (NVS) Transporter Assay for rat Norepinephrine Transporter (NET) (AID 2283373)
# Outline: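 Rat forebrain membranes; radioligand binding measured by filter-based scintillation counting 1 hour after dosing. Loss of specific binding versus DMSO baseline scored; primary screen in duplicate at 25 uM, actives followed up in concentration series.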
# [9] = biological target: rat Androgen Receptor (AR), Ar (gene 24208) (UniProt P15207); experiment: NVS_NR_rAR: NovaScreen (NVS) Nuclear Receptor Binding Assay for rat Androgen Receptor (AR) (AID 2283366)
# Outline: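 Cell-free radioligand binding on extracts of prostate from testosterone-pretreated rats, read by filter-based scintillation counting 18 h after dosing. Loss of bound signal fitted positively versus DMSO; primary screen in duplicate at 25 uM, actives followed up in concentration series.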
# [10] = biological target: human Adenosine Transporter (Adot), SLC29A1 (gene 2030) (UniProt Q99808); experiment: NVS_TR_hAdoT: NovaScreen (NVS) Transporter Assay for human Adenosine Transporter (Adot) (AID 2283368)
# Outline: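 U937-derived membranes, cell-free radioligand binding, filter scintillation 1 h after dosing. 25 uM duplicate screen; hits (e.g. 30% inhibition) run in concentration-response up to 50 uM; loss of signal versus DMSO.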
# Sequence of Nuclear receptor subfamily 1 group I member 2 (Homo sapiens) (O75469 whole entry, looked up): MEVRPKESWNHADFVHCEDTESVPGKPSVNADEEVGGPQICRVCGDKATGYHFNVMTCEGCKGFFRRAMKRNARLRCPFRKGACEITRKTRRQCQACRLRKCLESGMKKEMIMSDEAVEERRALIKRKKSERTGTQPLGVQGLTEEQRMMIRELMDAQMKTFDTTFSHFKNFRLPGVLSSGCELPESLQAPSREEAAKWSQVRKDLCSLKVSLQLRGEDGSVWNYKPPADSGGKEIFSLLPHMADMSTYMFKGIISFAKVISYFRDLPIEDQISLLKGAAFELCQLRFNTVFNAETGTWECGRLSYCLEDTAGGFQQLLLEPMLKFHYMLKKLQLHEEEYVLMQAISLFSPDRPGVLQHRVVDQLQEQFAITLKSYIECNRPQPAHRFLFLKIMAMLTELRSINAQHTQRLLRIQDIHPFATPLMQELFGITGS
# Sequence of human Thyroid Receptor Alpha (TRa), THRA (gene 7067) (P10827 whole entry, looked up): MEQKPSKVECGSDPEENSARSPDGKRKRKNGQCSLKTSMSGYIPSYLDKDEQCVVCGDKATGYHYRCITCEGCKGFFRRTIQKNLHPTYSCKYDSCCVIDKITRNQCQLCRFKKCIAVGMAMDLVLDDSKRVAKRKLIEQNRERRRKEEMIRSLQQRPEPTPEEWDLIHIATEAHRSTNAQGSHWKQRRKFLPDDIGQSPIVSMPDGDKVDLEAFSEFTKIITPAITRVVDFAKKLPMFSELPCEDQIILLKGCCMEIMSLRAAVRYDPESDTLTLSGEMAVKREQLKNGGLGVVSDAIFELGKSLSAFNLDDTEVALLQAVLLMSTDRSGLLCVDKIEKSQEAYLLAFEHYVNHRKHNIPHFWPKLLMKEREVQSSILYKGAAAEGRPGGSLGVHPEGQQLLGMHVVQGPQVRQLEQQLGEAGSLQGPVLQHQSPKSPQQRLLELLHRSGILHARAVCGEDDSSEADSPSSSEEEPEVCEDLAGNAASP
# Sequence of Peroxisome proliferator-activated receptor gamma (Homo sapiens) (P37231 whole entry, looked up): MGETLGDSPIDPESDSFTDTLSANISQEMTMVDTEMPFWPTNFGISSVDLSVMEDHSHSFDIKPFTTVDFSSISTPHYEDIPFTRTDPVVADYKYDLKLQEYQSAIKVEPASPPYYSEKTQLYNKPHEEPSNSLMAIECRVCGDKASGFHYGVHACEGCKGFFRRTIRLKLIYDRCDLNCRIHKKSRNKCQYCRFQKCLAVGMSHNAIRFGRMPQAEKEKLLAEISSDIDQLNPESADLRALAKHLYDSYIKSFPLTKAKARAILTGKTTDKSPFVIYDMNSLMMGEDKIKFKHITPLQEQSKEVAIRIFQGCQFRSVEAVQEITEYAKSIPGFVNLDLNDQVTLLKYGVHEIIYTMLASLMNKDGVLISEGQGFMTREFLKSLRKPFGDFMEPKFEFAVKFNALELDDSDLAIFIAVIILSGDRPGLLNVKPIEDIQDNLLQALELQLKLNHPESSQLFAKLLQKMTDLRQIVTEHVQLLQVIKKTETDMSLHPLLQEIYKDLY
# Sequence of guinea pig Sigma Receptor, Non-selective Binding, SIGMAR1 (gene 100135589) (Q60492 whole entry, looked up): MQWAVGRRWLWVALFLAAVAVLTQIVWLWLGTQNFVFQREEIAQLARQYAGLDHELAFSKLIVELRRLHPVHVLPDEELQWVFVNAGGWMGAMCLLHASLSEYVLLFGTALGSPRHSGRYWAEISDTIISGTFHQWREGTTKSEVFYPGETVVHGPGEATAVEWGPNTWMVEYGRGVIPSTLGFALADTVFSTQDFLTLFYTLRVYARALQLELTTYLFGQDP
# Sequence of human Adenosine Transporter (Adot), SLC29A1 (gene 2030) (Q99808 whole entry, looked up): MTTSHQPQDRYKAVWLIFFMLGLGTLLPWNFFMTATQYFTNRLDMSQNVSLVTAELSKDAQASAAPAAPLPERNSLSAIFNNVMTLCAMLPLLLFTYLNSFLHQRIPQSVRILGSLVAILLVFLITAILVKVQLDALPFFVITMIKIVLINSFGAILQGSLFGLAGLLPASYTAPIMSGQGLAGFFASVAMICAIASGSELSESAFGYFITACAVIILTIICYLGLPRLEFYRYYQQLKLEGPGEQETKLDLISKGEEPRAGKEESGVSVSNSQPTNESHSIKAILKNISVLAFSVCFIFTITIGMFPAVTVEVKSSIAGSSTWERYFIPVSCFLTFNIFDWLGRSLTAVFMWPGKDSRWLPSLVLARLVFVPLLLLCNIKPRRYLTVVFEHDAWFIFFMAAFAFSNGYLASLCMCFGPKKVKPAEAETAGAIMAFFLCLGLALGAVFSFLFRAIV
# Sequence of Glucocorticoid receptor (Homo sapiens) (P04150 whole entry, looked up): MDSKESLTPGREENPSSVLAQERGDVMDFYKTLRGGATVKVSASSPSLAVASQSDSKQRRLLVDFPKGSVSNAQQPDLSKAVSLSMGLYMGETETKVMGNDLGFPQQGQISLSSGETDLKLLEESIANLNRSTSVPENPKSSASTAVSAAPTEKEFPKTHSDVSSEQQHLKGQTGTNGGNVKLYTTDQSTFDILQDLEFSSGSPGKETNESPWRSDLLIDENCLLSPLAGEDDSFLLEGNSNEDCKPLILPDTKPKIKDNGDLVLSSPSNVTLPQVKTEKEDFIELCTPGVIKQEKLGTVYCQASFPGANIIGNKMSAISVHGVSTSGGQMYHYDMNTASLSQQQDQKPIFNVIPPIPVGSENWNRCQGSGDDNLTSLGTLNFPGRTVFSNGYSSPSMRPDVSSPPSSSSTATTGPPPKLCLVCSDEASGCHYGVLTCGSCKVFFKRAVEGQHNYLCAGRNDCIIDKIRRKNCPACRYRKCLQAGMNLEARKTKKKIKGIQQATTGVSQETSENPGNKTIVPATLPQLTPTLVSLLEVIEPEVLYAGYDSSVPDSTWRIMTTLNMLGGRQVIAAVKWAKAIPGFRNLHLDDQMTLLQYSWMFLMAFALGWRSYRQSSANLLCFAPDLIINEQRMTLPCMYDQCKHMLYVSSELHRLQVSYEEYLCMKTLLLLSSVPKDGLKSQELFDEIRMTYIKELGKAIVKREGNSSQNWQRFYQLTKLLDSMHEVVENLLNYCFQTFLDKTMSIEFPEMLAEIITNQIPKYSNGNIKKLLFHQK
# Sequence of human Serotonin Transporter (SERT), SLC6A4 (gene 6532) (P31645 whole entry, looked up): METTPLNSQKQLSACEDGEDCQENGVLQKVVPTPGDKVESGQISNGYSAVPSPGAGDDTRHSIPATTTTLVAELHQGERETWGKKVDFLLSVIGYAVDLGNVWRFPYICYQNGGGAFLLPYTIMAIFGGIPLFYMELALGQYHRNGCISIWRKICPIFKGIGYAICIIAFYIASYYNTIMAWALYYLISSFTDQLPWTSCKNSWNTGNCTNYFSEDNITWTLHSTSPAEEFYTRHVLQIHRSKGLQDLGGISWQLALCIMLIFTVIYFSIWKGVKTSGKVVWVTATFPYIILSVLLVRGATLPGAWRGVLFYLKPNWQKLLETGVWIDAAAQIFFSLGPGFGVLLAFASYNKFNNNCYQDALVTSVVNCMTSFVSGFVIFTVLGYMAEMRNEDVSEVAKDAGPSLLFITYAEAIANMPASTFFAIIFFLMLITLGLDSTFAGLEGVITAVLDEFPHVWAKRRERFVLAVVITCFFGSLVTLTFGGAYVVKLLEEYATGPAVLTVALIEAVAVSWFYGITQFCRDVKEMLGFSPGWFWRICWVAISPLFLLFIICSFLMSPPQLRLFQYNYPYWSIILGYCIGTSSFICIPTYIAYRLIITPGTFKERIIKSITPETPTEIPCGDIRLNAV
# Sequence of rat Androgen Receptor (AR), Ar (gene 24208) (P15207 whole entry, looked up): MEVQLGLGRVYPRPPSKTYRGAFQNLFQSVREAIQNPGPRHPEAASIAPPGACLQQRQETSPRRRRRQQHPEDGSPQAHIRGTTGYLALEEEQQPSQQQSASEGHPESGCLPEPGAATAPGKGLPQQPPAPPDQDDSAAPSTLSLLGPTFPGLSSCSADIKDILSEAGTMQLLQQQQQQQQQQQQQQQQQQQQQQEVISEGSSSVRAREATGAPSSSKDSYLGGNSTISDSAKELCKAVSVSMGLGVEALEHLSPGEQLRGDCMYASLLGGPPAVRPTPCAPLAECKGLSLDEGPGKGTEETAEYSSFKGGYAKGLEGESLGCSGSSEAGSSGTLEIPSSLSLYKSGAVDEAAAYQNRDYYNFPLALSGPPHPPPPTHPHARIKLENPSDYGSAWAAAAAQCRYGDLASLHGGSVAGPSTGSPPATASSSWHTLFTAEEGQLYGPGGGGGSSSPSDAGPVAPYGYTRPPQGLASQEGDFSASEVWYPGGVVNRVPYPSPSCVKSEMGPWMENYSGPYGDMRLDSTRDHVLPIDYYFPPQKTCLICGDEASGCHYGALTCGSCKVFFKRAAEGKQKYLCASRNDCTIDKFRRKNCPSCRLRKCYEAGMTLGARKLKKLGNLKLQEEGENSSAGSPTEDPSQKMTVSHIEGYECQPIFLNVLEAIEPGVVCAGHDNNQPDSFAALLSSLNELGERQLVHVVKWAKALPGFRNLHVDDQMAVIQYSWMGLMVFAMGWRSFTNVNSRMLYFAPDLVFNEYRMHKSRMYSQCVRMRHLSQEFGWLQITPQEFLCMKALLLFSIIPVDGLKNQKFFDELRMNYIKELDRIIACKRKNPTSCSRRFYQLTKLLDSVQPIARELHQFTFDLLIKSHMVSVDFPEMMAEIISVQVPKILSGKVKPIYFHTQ
smiles,measurement,setting,value
CCCCCCCCCC,outcome,[1],inactive
same,outcome,[2],inactive
OCC(CO)(CO)CO,outcome,[3],inactive
C[C@@H](Oc1ccc(CNC(=O)c2cccnc2Oc2ccc3c(c2)OCO3)c(F)c1)C(=O)O,AC50,[4],13.6 µM (active)
Cc1nc(-c2ccccn2)ncc1C(=O)Nn1cc(C)c2cc(F)ccc21,outcome,[3],inactive
c1ccc(C(O[C@@H]2CCCN(CCc3ccc4c(c3)OCO4)C2)c2ccccc2)cc1,outcome,[5],inactive
same,outcome,[6],inactive
same,AC50,[1],2.6 µM (active)
same,AC50,[2],0.943 µM (active)
same,outcome,[7],inactive
same,AC50,[8],11.4 µM (active)
CCCCCCCC/C=C\CCCCCCCC(=O)OC[C@@H](O)[C@H]1OC[C@H](O)[C@H]1O,outcome,[3],inactive
CC[C@H](C)C(=O)O[C@H]1C[C@H](O)C=C2C=C[C@H](C)[C@H](CC[C@@H](O)C[C@@H](O)CC(=O)O)[C@H]21,AC50,[6],15.5 µM (active)
COc1cc(C(C)C)c2c(c1)S(=O)(=O)N(COc1cc(=O)n3cccc(OCCN4CCCCC4)c3n1)C2=O,AC50,[2],4.1 µM (active)
same,AC50,[4],6.25 µM (active)
C=CCc1cc(S(=O)(=O)c2ccc(O)c(CC=C)c2)ccc1O,AC50,[6],4.59 µM (active)
same,AC50,[9],4.5 µM (active)
same,AC50,[10],25 µM (active)
same,AC50,[2],13.2 µM (active)
same,AC50,[4],0.621 µM (active)
NC(=O)NN=Cc1ccc([N+](=O)[O-])o1,outcome,[4],inactive
OCCOCCOCCO,AC50,[3],0.108 µM (active)
same,outcome,[7],inactive
CC(C)CCCCCCOC(=O)C1CCCCC1C(=O)OCCCCCCC(C)C (centres undefined),outcome,[5],inactive
Cc1nccn1-c1ccc(Sc2cccc(C3(C(N)=O)CCOCC3)c2)cc1,AC50,[1],19.7 µM (active)
same,outcome,[10],inactive
same,AC50,[2],0.0243 µM (active)
same,outcome,[4],inactive
c1ccc2c(c1)-c1cccc3c1c-2cc1ccccc13,outcome,[4],inactive
CCCCC(CC)C(=O)OCCOCCOCCOC(=O)C(CC)CCCC (centres undefined),outcome,[5],inactive
same,outcome,[1],inactive
Cc1cccc(O)c1C,outcome,[4],inactive
CCn1nc(C)c2c1C(=O)NCC(c1ccc(O)cc1)=N2,outcome,[1],inactive
same,outcome,[10],inactive
same,outcome,[2],inactive
same,outcome,[4],inactive
same,outcome,[8],inactive
OCc1ccccc1,outcome,[4],inactive
CCN(CC)C(=S)SSC(=S)N(CC)CC,AC50,[3],0.7 µM (active)
same,AC50,[1],25 µM (active)
same,outcome,[2],inactive
O=c1[nH]cnc2c1ncn2[C@H]1CC[C@@H](CO)O1,outcome,[8],inactive
CCOc1ccc2[nH]cc(C(=O)NCc3ccccc3)c(=O)c2n1,outcome,[4],inactive
OC[C@H]1O[C@@H]2O[C@H]3[C@H](O)[C@@H](O)[C@@H](O[C@H]4[C@H](O)[C@@H](O)[C@@H](O[C@H]5[C@H](O)[C@@H](O)[C@@H](O[C@H]6[C@H](O)[C@@H](O)[C@@H](O[C@H]7[C@H](O)[C@@H](O)[C@@H](O[C@H]1[C@H](O)[C@H]2O)O[C@@H]7CO)O[C@@H]6CO)O[C@@H]5CO)O[C@@H]4CO)O[C@@H]3CO,outcome,[5],inactive
CCCCCCCCCCCCCCCCOS(=O)(=O)O,AC50,[3],12.5 µM (active)
same,AC50,[9],3.03 µM (active)
same,AC50,[4],1.64 µM (active)
CCCCCCCCN(C)C,AC50,[1],1.88 µM (active)
Cc1ncc([C@@H](CCCCCCc2ccc3c(n2)NCCC3)CC(=O)O)cn1,AC50,[1],14.5 µM (active)
same,outcome,[4],inactive
CC(C)C(=O)Nc1ccc([N+](=O)[O-])c(C(F)(F)F)c1,outcome,[5],inactive
same,outcome,[1],inactive
C[C@]12C=CC(=O)C=C1CC[C@H]1[C@@H]3C[C@@H](O)[C@](O)(C(=O)CO)[C@@]3(C)C[C@H](O)[C@@]12F,AC50,[6],0.0746 µM (active)
same,outcome,[3],inactive
